# Calls of active or inactive are those of the source. The call rests on the fitted dose curve; in most records, active means well fitted curve in the direction sought with a large enough effect; inconclusive means small, poorly fitted or top-dose-only effect, or another doubt; inactive means no such curve, though single readings can be large or run the other way.
# Target: Hexokinase-4 (Homo sapiens) + Glucokinase regulatory protein (Homo sapiens) (UniProt P35557+Q14397)
# Test: qHTS assay for inhibitors of recombinant human GCK-GKRP interaction: ADP-Glo assay (AID 743206)
# Conditions: ADP-Glo luminescence, 60 min, 0% = vehicle-only wells with enzyme present; series mostly up to 76.9 µM
# Text: Glucokinase (GCK) is a glucose sensor in hepatocytes and pancreatic beta-cells. Hepatic GCK is regulated by glucokinase regulatory protein (GKRP), which is predominantly localized to the liver. GKRP binds to GCK inhibiting its activity in the fasting state while in the presence of glucose the GKRP is displaced. There is an additional layer of regulation by fructose 1-phosphate and fructose 6-phosphate, which inhibit and enhance the GCK-GKRP interaction, respectively. GCK plays a role in glucose homeostasis and there is an interest in the development of strategies to activate GCK to lower blood glucose levels in type 2 diabetes. To date the majority of effort has focused on direct activation of GCK and the assays developed herein look to activate GCK by inhibiting its binding to GKRP. A compound that inhibits the interaction of GCK with GKRP could be important for the treatment of diabetes and can also be used as a tool compound to further elucidate GCK-GKRP biology. To that end, we have developed a sensitive HTS biochemical assay where in GCK activity is coupled to luciferase to interrogate the GCK-GKRP interaction. This assay was screened against a small compound library to look for modulators of activity.
# 2 uL of 15 nM GST-GCK and 15 nM FLAG-GKRP proteins with 2 uM S6P (columns 1-2, 4-48; Millipore, Billerica, MA) are dispensed into Greiner, white solid-bottom 1536-well assay plates; columns 3 receive buffer without GCK as a control for maximum inhibition. Compounds (23 nL) are then transferred via Kalypsys pin tool equipped with 1536-pin array (10 nL slotted pins, V&P Scientific, San Diego, CA). The library compounds are in columns 5-48 and columns 1-4 serve as controls with DMSO in columns 1 and 3 and 26 mM 1:1.5 fold serial of gluckokinase activator (GKA-EMD) in column 2 and 26 mM of the glucokinase activator (GKA-EMD) in column 4. Following addition of compound, 1 uL of ATP […] is added, and the plate is incubated for 60 minutes at room temperature. The amount of ADP is then quantified by the ADP-Glo Kit (Promega, Madison, WI). First, 2 uL of the first kit reagent is added, and the reaction is incubated for 45 minutes; then, 4 uL of the second kit reagent are added and the reaction is incubated for 30 minutes at which time the luminescence is read on a Viewlux plate reader (Perkin-Elmer, Waltham, MA). The final concentration of reagents in the reaction are 0.4 mM ATP, 25 mM Hepes pH 7.6, 25 mM KCl, 2 mM MgCl2, 1 mM DTT, 0.025% BSA, 0.01% Tween 20, 5 mM glucose. Data are normalized to DMSO-treated control columns with (maximum signal) and without (minimum signal) enzyme.
# Hexokinase-4 (Homo sapiens) + Glucokinase regulatory protein (Homo sapiens), sequence (P35557 whole entry, looked up): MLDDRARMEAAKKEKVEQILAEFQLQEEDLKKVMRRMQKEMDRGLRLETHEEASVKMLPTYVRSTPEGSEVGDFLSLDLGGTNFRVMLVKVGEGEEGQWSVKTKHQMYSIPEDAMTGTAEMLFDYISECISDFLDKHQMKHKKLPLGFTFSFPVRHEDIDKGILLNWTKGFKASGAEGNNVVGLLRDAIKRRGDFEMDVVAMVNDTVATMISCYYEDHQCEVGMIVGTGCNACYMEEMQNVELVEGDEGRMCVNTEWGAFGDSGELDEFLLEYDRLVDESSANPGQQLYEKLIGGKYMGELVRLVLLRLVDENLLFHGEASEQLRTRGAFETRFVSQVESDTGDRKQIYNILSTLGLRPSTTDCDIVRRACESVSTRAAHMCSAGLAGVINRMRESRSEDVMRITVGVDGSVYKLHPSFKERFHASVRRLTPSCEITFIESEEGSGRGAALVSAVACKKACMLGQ
# Hexokinase-4 (Homo sapiens) + Glucokinase regulatory protein (Homo sapiens), sequence (Q14397 whole entry, looked up): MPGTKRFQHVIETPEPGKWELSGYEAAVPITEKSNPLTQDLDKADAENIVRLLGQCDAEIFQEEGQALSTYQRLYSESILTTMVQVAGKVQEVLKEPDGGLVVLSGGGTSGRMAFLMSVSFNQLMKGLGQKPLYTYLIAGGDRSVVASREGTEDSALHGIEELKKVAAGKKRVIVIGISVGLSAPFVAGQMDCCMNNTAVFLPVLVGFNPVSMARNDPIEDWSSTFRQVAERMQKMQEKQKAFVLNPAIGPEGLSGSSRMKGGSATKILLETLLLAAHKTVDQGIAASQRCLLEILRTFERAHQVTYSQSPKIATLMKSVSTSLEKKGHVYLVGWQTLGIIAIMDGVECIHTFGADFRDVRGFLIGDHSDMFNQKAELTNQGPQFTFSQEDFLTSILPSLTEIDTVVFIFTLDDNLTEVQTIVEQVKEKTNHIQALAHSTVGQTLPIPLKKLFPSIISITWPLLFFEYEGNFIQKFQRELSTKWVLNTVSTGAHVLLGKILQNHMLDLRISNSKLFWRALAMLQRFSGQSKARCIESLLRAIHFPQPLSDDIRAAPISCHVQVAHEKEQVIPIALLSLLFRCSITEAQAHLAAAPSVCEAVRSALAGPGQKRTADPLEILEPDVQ
row,SMILES,outcome
1,CC(C)C[C@H](NC(=O)[C@@H](O)[C@H](N)Cc1ccccc1)C(=O)O,inactive
2,O=C(O)COCCN1CCN(C(c2ccccc2)c2ccc(Cl)cc2)CC1 (stereo not given),inactive
3,N=c1nc(N2CCCCC2)cc(N)n1O,inactive
4,Cc1[nH]c(=O)c(C#N)cc1-c1ccc2nccn2c1,inactive
5,Nc1ccc(S(=O)(=O)Nc2ccnn2-c2ccccc2)cc1,inactive
6,O=C(Nc1nc2ccccc2n1CCN1CCOCC1)c1cccc([N+](=O)[O-])c1,inactive
7,Cc1oncc1C(=O)Nc1ccc(C(F)(F)F)cc1,inactive
8,NCCc1ccc(O)c(O)c1,inactive
9,Cc1[nH]c(=O)c(C#N)cc1-c1ccncc1,inactive
10,CCN(CC)CCCC(C)Nc1ccnc2cc(Cl)ccc12 (stereo not given),inactive
11,NCCCC(N)(C(=O)O)C(F)F (stereo not given),inactive
12,CC(=O)Oc1ccccc1C(=O)O,inactive
13,CCOC(=O)C1=C[C@]2(CC)CCCN3CCc4c(n1c1ccccc41)[C@@H]32,inactive
14,NC[C@H](O)c1ccc(O)c(O)c1,inactive
15,Nc1nc2ccc(OC(F)(F)F)cc2s1,inactive
16,O=c1[nH]cnc2[nH]ncc12,inactive
17,CCn1cc(C(=O)O)c(=O)c2cc(F)c(N3CCNC(C)C3)c(F)c21 (stereo not given),inactive
18,NC(=O)c1cnccn1,inactive
19,O=c1n(CCCN2CCN(c3cccc(Cl)c3)CC2)nc2ccccn12,inactive
20,Cc1ccc(N(CC2=NCCN2)c2cccc(O)c2)cc1,inactive

row,SMILES,outcome
1,C1COC(NC(C2CC2)C2CC2)=N1,inactive
2,Cc1cnc(NC(=O)C2=C(O)c3ccccc3S(=O)(=O)N2C)s1,inactive
3,CCC(C)N(C)C(=O)c1cc2ccccc2c(-c2ccccc2Cl)n1 (stereo not given),inactive
4,CCCCNc1cc(C(=O)O)cc(S(N)(=O)=O)c1Oc1ccccc1,inactive
5,OC(CCN1CCCCC1)(c1ccccc1)C1CC2C=CC1C2 (stereo not given),inactive
6,Cc1cccc(-c2[nH]c(C(C)(C)C)nc2-c2ccc3nccnc3c2)n1,inactive
7,CC(C[N+](C)(C)C)OC(N)=O (stereo not given),inactive
8,Oc1ccc(C2CNCCc3c2cc(O)c(O)c3Cl)cc1 (stereo not given),inactive
9,OC(CN1CCC(Cc2ccc(F)cc2)CC1)c1ccc(Cl)cc1 (stereo not given),inactive
10,Clc1cccc(Cl)c1NC1=NCCN1,inactive
11,CC(C)NCC(O)COc1ccc(COCCOC(C)C)cc1 (stereo not given),inactive
12,NC(N)=NC(=O)c1nc(Cl)c(N)nc1N,inactive
13,NS(=O)(=O)c1cc2c(cc1Cl)NC=NS2(=O)=O,inactive
14,c1ccc([C@H]2CN3CCSC3=N2)cc1,inactive
15,CNC[C@H](O)c1cccc(O)c1,inactive
16,NNCCc1ccccc1,inactive
17,O=NN(CCCl)C(=O)NCCCl,inactive
18,O=C1CCc2cc(OCCCCc3nnnn3C3CCCCC3)ccc2N1,inactive
19,Cc1cn[nH]c1,inactive
20,CN1CCN(CCCN2c3ccccc3Sc3ccc(C(F)(F)F)cc32)CC1,inactive

# Reference: PubChem BioAssay (NCATS)
